The values that follow come from PubChem BioAssay (NCATS).

Results filed as inconclusive are left out. Calls of active or inactive are those of the source. Unless noted, the call rests on the fitted dose curve; in most records, active means well fitted curve in the direction sought with a large enough effect; inconclusive means small, poorly fitted or top-dose-only effect, or another doubt; inactive means no such curve, though single readings can be large; an effect the other way counts as inactive or inconclusive.

Assay [1] deals with ATP-dependent DNA helicase Q1 (Homo sapiens) (UniProt P46063). The experiment in a line: qHTS Validation Assay for Inhibitors of RecQ-Like Dna Helicase 1 (RECQ1) (AID 2353). Further: potency means the concentration at half of the fitted maximal effect. The method in brief: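 50 nM RECQ1T1 preincubated 15 min with compound in Tris pH 8.0 buffer with MgCl2, DTT, Tween-20 and 2.5 ug/ml poly(dI-dC); started with 200 nM TAMRA/BHQ-2 forked duplex and 2 mM ATP. Unwinding read as fluorescence (525/598 nm), two reads 2 h apart.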
(In general: qHTS replaces the single test concentration by a dilution series.)

Assay [2] in a line: Cytometric Cell-Based qHTS for Inhibitors of the mTORC1 Signaling Pathway in MEF (Tsc2-/-, p53-/-) Cells (AID 2660).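 Further: percent of cells above a phospho-rpS6 to PI ratio cutoff in each well; series mostly up to about 38 µM.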 The method in brief: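 Immunofluorescence qHTS of rpS6 Ser235/236 phosphorylation: MEFs (Tsc2-/-, p53-/-) treated 24 h, 37 C, in DMEM + 10% FBS. Alexa-488 signal normalized to PI count, referenced to rapamycin (7.5 nM) and DMSO; PI cell number recorded for viability.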

Assay [3] in a line: High Content Imaging Cell-Based qHTS for Inhibitors of the mTORC1 Signaling Pathway in MEF (Tsc2-/-, p53-/-) Cells (AID 2666).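 Further: percent of cells scored positive for phospho-rpS6 Ser235/236 immunostaining by imaging.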 The essentials: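 Read-out: % positive cells per well, with thresholds from highest- and lowest-signal wells, based on phospho-rpS6 (Ser235/236) intensity normalized to Hoechst nuclear stain. Cells: Tsc2-/-, p53-/- MEFs carrying empty vector; compound 24 hrs, 37 degree Celsius.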

Assay [4] in a line: High Content Imaging Cell-Based qHTS for Inhibitors of the mTORC1 Signaling Pathway in MEF Cells (AID 2667).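 Further: Tsc2-/- p53-/- MEFs stably re-expressing wild-type Tsc2 exposed 24 h; series mostly up to about 38 µM.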 The essentials: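 MEF (Tsc2-/-, p53-/-, WT Tsc2 re-expressed); cpd 24 h, 37 °C; PFA fix; Alexa-488 anti-p-rpS6 Ser235/236, PI, Hoechst; IN Cell imaging; Hoechst/Alexa-488 intensity ratio; % active cells, thresholds set from rapamycin and DMSO wells.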
Assay [5] in a line: Cytometry Cell-Based qHTS for Inhibitors of the mTORC1 Signaling Pathway in MEF cells (AID 2668). Further: potency means the concentration at half of the fitted maximal effect. The method in brief:
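Read-out: phospho-rpS6 Ser235/236 immunofluorescence normalized to propidium iodide intensity, scored as % active cells against a rapamycin (7.5 nM) threshold. Cells: Tsc2-/-, p53-/- MEFs stably expressing WT Tsc2, compound-treated 24 hrs at 37 degree Celsius.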

The nature of assay [6]: Validation screen for small molecules that induce DNA re-replication in MCF 10A normal breast cells (AID 463097). Further: nearly all actives have a fitted effect of over 60% in size. The method in brief:
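250 MCF 10A cells/well; compound pin-transferred; 48 hr, 37 C, 5% CO2; Hoechst 40 min; imaged 405/500-530 nm. Hits = more high-intensity nuclei.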

Assay [7] has as its target Ubiquitin carboxyl-terminal hydrolase 2 (Homo sapiens) (UniProt O75604). The experiment in a line: qHTS Validation Assay for Inhibitors of Ubiquitin-specific Protease USP2a Using CHOP2 as the Reporter (AID 463106). The method in brief:
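USP2 core (10nM final) was preincubated with compound for 30min at RT in 20mM Tris-HCl pH 8.0, 2mM CaCl2, 2mM beta-mercaptoethanol, 0.05% CHAPS. Ub-CHOP2 and reporter substrate (25nM each) were added, and fluorescence (Ex 485/Em 531nm) was read after 60min.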

The target of assay [8] is DNA polymerase III PolC-type (Bacillus subtilis (strain 168)) (UniProt P13267). As to the kind of experiment: qHTS Validation Assay for the Inhibitors of DNA Replication in Gram-Positive Bacteria (AID 485295).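 Further: reconstituted holoenzyme with PolC plus beta clamp SSB and primase; PicoGreen fluorescence of double-stranded DNA made on primed circular M13 template; series mostly up to about 57 µM.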 The essentials: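 PicoGreen fluorescence (ex 480–485/em 535–540 nm) reports dsDNA synthesized on ssM13Gori template with dNTPs/NTPs. Enzyme: holoenzyme rebuilt from purified PolC, beta subunit, SSB and primase. Compound preincubated before substrate addition; RT throughout.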

The target in assay [9] is Tumor susceptibility gene 101 protein (Homo sapiens) (UniProt Q99816). As to the kind of experiment: qHTS Validation Assay for Iinhibitors of HIV-1 Budding by Blocking the Interaction of PTAP/TSG101 (AID 485342; calls by dose curve). The essentials: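 FP read-out: FITC-PTAP peptide, 50 nM final, binding Tsg101 binding domain, 10 uM final; 20 min r.t.; 10 mM HEPES pH 7.5, 0.15 M NaCl, 0.01% Tween 20, 3 mM EDTA, 0.1 mM TCEP.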

In assay [10] the target is RecQ-like DNA helicase BLM (Homo sapiens) (UniProt P54132). As to the kind of experiment: qHTS Validation Assay for Inhibitors of Bloom's syndrome helicase (BLM) (AID 2364). The method in brief:
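BLM 50 nM in 25 mM Tris-HCl pH 8.0, 5 mM NaCl, 2 mM MgCl2, 1 mM DTT, 0.01% Tween-20, 2.5 ug/ml poly(dI-dC); 15 min cpd preinc, RT. Start: 200 nM forked DNA + 2 mM ATP (final). TAMRA read, 2 reads 2 h apart.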

Sequence of Ubiquitin carboxyl-terminal hydrolase 2 (Homo sapiens) (O75604 whole entry, looked up): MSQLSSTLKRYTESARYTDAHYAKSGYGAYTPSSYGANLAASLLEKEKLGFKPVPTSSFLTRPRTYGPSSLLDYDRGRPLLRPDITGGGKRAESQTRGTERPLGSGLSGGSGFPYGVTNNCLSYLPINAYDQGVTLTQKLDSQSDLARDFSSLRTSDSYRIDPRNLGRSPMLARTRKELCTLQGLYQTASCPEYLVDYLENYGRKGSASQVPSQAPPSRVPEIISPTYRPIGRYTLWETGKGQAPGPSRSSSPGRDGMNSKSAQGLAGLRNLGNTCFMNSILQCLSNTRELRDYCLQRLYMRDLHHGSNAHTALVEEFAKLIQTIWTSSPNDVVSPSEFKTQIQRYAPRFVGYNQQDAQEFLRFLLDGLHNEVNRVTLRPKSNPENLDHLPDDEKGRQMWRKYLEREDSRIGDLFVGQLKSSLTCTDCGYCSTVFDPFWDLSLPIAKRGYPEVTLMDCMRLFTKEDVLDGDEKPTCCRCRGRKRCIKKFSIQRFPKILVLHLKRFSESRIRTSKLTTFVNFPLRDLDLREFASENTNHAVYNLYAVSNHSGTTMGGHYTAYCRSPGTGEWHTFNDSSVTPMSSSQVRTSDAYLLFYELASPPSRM
Sequence of DNA polymerase III PolC-type (Bacillus subtilis (strain 168)) (P13267 whole entry, looked up): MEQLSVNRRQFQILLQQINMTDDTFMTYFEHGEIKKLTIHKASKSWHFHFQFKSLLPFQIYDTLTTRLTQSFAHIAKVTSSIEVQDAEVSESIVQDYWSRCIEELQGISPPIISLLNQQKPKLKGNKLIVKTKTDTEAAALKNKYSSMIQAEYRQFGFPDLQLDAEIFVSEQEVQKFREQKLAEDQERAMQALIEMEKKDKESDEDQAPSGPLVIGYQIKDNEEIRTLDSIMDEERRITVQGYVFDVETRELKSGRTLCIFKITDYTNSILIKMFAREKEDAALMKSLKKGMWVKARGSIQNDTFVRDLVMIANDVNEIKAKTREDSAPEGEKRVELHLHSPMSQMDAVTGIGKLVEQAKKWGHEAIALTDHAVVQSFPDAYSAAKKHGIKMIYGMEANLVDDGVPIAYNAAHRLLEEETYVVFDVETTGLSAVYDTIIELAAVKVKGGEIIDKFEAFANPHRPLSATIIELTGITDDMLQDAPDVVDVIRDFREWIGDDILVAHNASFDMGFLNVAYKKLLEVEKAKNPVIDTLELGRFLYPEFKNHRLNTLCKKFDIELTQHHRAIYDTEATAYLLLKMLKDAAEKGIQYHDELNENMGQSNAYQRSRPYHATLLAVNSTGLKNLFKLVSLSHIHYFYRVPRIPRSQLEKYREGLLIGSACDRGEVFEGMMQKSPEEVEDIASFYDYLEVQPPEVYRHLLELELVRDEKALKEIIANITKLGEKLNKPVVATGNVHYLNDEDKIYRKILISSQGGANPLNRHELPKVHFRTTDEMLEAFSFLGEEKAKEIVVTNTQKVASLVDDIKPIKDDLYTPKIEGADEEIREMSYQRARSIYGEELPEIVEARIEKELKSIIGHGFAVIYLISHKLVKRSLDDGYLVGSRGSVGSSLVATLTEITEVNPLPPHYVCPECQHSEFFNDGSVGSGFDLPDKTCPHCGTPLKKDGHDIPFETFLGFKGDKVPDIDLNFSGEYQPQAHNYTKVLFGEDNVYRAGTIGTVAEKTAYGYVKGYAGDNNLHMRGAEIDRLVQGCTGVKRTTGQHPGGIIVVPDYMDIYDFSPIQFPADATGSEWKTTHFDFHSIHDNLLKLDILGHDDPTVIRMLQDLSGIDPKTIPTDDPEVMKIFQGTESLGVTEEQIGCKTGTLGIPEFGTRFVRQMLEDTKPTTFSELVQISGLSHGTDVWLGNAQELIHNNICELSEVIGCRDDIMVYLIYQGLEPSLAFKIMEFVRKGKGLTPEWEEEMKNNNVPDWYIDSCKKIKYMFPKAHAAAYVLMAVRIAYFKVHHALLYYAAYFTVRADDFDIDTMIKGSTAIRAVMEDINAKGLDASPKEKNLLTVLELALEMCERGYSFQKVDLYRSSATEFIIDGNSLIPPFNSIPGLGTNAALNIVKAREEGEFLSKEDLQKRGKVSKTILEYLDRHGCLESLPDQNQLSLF
Sequence of RecQ-like DNA helicase BLM (Homo sapiens) (P54132 whole entry, looked up): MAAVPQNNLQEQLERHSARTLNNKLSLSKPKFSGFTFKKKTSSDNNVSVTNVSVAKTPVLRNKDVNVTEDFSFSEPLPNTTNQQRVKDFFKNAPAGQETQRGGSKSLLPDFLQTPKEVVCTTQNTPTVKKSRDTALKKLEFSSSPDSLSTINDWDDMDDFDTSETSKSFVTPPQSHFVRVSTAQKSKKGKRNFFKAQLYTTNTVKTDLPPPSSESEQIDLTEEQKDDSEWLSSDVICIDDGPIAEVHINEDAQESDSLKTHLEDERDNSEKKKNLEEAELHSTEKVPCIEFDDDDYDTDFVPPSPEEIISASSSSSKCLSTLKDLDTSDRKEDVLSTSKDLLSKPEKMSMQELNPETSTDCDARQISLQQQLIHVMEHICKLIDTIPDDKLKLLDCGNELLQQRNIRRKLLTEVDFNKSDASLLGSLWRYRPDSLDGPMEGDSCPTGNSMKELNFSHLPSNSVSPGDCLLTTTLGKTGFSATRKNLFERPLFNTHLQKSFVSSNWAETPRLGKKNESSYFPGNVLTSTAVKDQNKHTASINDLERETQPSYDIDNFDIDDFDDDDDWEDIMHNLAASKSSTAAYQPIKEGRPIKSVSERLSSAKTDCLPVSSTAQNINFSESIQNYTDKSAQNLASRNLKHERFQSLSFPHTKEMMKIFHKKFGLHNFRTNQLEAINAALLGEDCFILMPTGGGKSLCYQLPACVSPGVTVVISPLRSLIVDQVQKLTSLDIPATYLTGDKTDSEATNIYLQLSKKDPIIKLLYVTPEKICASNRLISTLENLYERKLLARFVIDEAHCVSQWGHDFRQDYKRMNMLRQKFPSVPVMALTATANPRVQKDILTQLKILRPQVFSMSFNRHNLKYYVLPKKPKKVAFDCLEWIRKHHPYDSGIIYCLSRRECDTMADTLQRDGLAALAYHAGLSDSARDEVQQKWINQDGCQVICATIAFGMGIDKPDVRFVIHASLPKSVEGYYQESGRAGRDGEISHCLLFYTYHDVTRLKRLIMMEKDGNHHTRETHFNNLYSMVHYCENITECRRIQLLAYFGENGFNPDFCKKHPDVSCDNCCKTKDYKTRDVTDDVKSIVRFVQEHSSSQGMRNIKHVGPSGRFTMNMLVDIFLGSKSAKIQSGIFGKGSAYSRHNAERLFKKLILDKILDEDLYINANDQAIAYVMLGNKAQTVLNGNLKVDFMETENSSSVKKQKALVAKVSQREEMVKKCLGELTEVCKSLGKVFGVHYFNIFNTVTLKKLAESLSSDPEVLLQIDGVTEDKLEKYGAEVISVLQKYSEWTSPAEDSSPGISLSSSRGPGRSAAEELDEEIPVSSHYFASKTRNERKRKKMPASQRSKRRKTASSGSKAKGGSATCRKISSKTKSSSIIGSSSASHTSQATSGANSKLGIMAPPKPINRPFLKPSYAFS
Sequence of Tumor susceptibility gene 101 protein (Homo sapiens) (Q99816 whole entry, looked up, the tested form may be a part): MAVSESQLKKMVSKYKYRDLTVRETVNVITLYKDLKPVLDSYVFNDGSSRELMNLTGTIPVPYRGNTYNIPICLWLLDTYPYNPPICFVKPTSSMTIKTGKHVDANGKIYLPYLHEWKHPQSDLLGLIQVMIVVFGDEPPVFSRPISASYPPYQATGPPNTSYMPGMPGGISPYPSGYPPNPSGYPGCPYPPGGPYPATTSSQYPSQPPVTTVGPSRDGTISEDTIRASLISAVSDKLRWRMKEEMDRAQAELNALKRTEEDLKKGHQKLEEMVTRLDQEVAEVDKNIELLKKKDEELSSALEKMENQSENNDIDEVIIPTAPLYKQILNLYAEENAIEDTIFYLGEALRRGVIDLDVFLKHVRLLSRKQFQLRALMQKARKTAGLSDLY
Sequence of ATP-dependent DNA helicase Q1 (Homo sapiens) (P46063 whole entry, looked up): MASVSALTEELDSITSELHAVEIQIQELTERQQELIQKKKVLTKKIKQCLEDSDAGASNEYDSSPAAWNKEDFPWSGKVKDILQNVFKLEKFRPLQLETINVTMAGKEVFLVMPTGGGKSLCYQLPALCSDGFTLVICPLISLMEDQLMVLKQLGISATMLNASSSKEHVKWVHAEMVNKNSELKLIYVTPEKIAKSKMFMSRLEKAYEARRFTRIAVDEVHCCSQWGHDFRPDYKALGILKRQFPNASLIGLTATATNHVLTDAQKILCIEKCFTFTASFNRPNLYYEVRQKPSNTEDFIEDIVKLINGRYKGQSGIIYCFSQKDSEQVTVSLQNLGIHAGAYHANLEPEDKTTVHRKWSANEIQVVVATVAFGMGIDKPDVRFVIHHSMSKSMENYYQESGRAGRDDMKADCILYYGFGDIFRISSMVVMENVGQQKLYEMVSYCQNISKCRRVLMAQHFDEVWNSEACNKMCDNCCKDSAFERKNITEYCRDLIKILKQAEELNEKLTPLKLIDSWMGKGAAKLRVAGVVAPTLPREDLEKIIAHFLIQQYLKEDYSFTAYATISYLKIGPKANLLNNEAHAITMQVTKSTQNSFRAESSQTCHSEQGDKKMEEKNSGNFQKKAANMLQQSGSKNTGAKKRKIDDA

With `CN(C)CC[C@@H](c1ccc(Cl)cc1)c1ccccn1`, the Potency result in assay [1], in [2], in assay [3], in assay [4] and in assay [5] was “inactive” each time. Moreover, the result in assay [6], in [7], in assay [8] and in assay [9] was inactive.

As for `C=Cc1c(C)c2cc3[nH]c(cc4nc(cc5nc(cc1[nH]2)C(C)=C5CCC(=O)O)C(CCC(=O)O)=C4C)c(C)c3C=C`, the Potency in [1] was 11.2 µM (active). The call in assay [10], in [6], in [8] and in assay [9] was inactive. Moreover, the Potency entry in assay [2], in [3], in assay [4] and in [5] was “inactive” in each case.

Turning to `NC1CCN(c2cccc(Cl)n2)CC1`, the Potency entry in [1], in assay [2], in [3], in assay [4] and in assay [5] was “inactive” each time. In addition, the compound was called inactive in assay [6], in assay [7], in [8] and in [9].

For `NC(=O)c1ncn([C@@H]2O[C@H](CO)[C@@H](O)[C@H]2O)n1`, the Potency result in assay [1], in assay [2], in assay [3], in [4] and in [5] was “inactive” throughout. The outcome in assay [10], in assay [6], in [7] and in [9] was inactive.

With `CC(C(O)c1ccc(O)cc1)N1CCC(Cc2ccccc2)CC1` (stereo not given), the Potency entry in [1], in assay [2] and in [3] was “inactive” each time. Moreover, the outcome in assay [10], in [7] and in assay [9] was inactive. The Potency in [5] was 11.7 µM (active).

`CNCCCC1c2ccccc2C=Cc2ccccc21`: the Potency result in assay [1], in [2], in assay [3], in assay [4] and in assay [5] was “inactive” each time. Moreover, the compound was called inactive in assay [10], in assay [6], in [7] and in assay [9].

With `CN1CCN(C2Cc3ccccc3Sc3ccc(Cl)cc32)CC1` (stereo not given), the Potency entry in assay [1] and in assay [3] was “inactive” in each case. Also, the result in [10], in [7] and in [9] was inactive.

For `OCCN1CCN(CCCN2c3ccccc3Sc3ccc(Cl)cc32)CC1`, the Potency result in [1] and in [3] was “inactive” in each case. Further, the compound was called inactive in assay [10], in assay [7] and in assay [9]. Also, the Potency in assay [5] was 7.36 µM (active).

Regarding `CSc1ccc2c(c1)C(N1CCN(C)CC1)Cc1ccccc1S2` (stereo not given), the Potency result in assay [1] and in [4] was “inactive” throughout. Besides, the compound was called inactive in assay [10], in assay [7] and in assay [9].

As to `CCN(CC)CCNC(=O)c1cc(Cl)c(N)cc1OC`, the Potency entry in assay [1], in [2], in [3], in [4] and in assay [5] was “inactive” each time. The compound was called inactive in assay [10], in assay [6], in [7] and in assay [9].

With `CC1=C(CC(=O)O)c2cc(F)ccc2/C1=C\c1ccc(S(C)(=O)=O)cc1`, the Potency result in assay [1], in assay [2], in assay [3], in assay [4] and in [5] was “inactive” throughout. Moreover, the compound was classed as inactive in assay [10], in assay [6], in assay [7], in assay [8] and in [9].

On to `N=c1c[n+](N2CCOCC2)[n-]o1`, for which the Potency result in [1], in assay [2], in assay [3], in assay [4] and in assay [5] was “inactive” in each case. For the same compound, the compound was called inactive in [10], in assay [6], in assay [7] and in [9].

On to `CN(C)CCCN1c2ccccc2CCc2ccccc21`, for which the Potency result in assay [1], in [2] and in [3] was “inactive” throughout. The compound was classed as inactive in [10], in assay [6] and in assay [9].

`Cc1cc(N)c2ccccc2[n+]1CCCCCCCCCC[n+]1c(C)cc(N)c2ccccc21`: the Potency entry in [1], in [2] and in assay [3] was “inactive” in each case. Further, the outcome in assay [10], in assay [7] and in assay [9] was inactive. Moreover, the Potency in assay [5] is 7.36 µM (active).

In the case of `CN(C)CCC=C1c2ccccc2CCc2ccccc21`, the Potency result in assay [1], in [2] and in [3] was “inactive” in each case. In addition, the call in assay [10], in assay [6], in assay [7], in assay [8] and in assay [9] was inactive.

As to `C[C@H]1O[C@@H](n2cc(F)c(=O)[nH]c2=O)[C@H](O)[C@@H]1O`, the Potency entry in assay [1] was “inactive”. For the same compound, the result in assay [10] and in [6] was inactive.

Take `CSc1ccc2c(c1)N(CCC1CCCCN1C)c1ccccc1S2` (stereo not given): the Potency entry in assay [1] and in assay [4] was “inactive” throughout. Further, the compound was called inactive in assay [10], in assay [7] and in [9].

Consider `CN(C)CCCN1c2ccccc2Sc2ccc(Cl)cc21`, for which the Potency entry in assay [1], in assay [2] and in assay [3] was “inactive” in each case. In addition, the outcome in [10], in [7] and in [9] was inactive.

`NC(N)=NCCC[C@H](N)C(=O)O`: the Potency entry in [1], in assay [2], in assay [3], in assay [4] and in [5] was “inactive” in each case. Also, the result in assay [10], in assay [6], in [7] and in assay [9] was inactive.

For the compound `C[C@](N)(Cc1ccc(O)cc1)C(=O)O`, the Potency result in assay [1], in assay [2], in [3], in assay [4] and in [5] was “inactive” in each case. Besides, the call in assay [6], in [7], in [8] and in assay [9] was inactive.

For `CC(C)NC[C@H](O)c1ccc(O)c(O)c1`, the Potency entry in [1], in assay [2], in assay [3], in [4] and in [5] was “inactive” throughout. The compound was called inactive in assay [6], in assay [7], in assay [8] and in [9].

Take `CC(CN(C)C)CN1c2ccccc2CCc2ccccc21` (stereo not given): the Potency entry in [1], in assay [2], in assay [3], in assay [4] and in assay [5] was “inactive” in each case. Further, the compound was classed as inactive in assay [10], in assay [6], in assay [7] and in assay [9].

Consider `CCCn1cnc2c1c(=O)n(CCCCC(C)=O)c(=O)n2C`, for which the Potency entry in assay [1], in assay [2], in assay [3], in assay [4] and in assay [5] was “inactive” in each case. For the same compound, the compound was called inactive in assay [6], in assay [7], in [8] and in assay [9].

For the compound `CCCCCCCCCCCCCCCC(=O)NCCO`, the Potency result in assay [1], in assay [2], in [3], in assay [4] and in assay [5] was “inactive” in each case. In addition, the call in assay [10], in assay [6], in assay [7] and in assay [9] was inactive.
